High-throughput results as filed in PubChem BioAssay.
Pf growth 48h = P. falciparum growth inhibition at 48 hours (one generation) | P. falciparum luciferase growth in erythrocytes, 48 h | Potency, µM (doses to about 28.7 µM), without a hit: top-dose activity change, negative = inhibition, hits mostly inhibitors | 5.9% of 310,000 active; further: on the % scale 0 is the no-effect control and ±100 the full control effect
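In quantitative HTS format, infected erythrocytes bearing luciferase-reporter parasites were treated for a single generation at 37 C. Luminescence after adding detection reagent served as the growth measure.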
SARS PLpro yeast = SARS-CoV PLP inhibition in yeast; S. cerevisiae expressing SARS-CoV PLpro, growth rescue; Potency, µM (highest dose often 32.9 µM), for inactives: top-dose activity, positive = growth rescue, hits mostly activators; 0.19% of 330,000 active; calls by dose curve; further: 0% is about no effect; nearly all actives have a fitted effect of over 55% in size
NS1 inh = influenza NS1 inhibition; Potency, µM (series often up to 46.1 µM), for the others: top-dose activity, positive = more growth; 0.4% of 270,000 active; AID 2326; calls by dose curve; further: actives are rising curves; nearly all actives have a fitted effect of over 50% in size
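Compounds were scored for reversing the slow growth caused by influenza A NS1 in S. cerevisiae, measured by optical density at 600 nm. Assay medium contained 2% galactose at pH 6.0; NS1-free yeast of the same strain were the positive control.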
RE007 growth inh = less growth of the S. pombe RE007 Vpr strain; S. pombe RE007 Vpr strain, BacTiter-Glo ATP luminescence, 24 h; 0.21% of 360,000 active; Potency, µM (doses to about 92.2 µM), inactives show at the highest dose activity change, negative = less growth, hits mostly inhibitors; active means well fitted falling curve with a large enough effect; inconclusive means small, poorly fitted or top-dose-only effect; inactive means no such curve, though single readings can be large or run the other way; further: on the % scale 0 is the no-effect control and ±100 the full control effect; nearly all actives have a fitted effect of over 50% in size
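Fission yeast RE007 carrying one integrated HIV-1 vpr copy, seeded at OD 0.01 in PMG+AL medium with 23 nL pinned compound. Grown 24 h at 30 degrees; viability read by BacTiter-Glo luminescence after 5 min.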
Pf growth 96h = inhibits malaria parasite growth, 96 h; Potency, µM (doses to about 28.7 µM), without a hit: at the top dose activity change, negative = inhibition, usual class: inhibitors; AID 504834; P. falciparum luciferase reporter growth, 96 h; 6.9% of 320,000 active; further: on the % scale 0 is the no-effect control and ±100 the full control effect
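Delayed-death screen, second-generation endpoint: infected erythrocytes, 2% hematocrit, 0.05% parasitemia final; 96 hours at 37 C, 5% CO2; luciferase detection reagent; luminescence decrease equals reduced growth.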
An asterisk follows results filed as active; i = inactive; ? = inconclusive; · = no result given; [ ] = remark or other dose. Most compounds without a hit are left out; they make up all but 9.5% or so of the library. Unless noted, the call rests on the fitted dose curve; in most records, active means well fitted inhibition curve with a large enough effect; inconclusive means small, poorly fitted or top-dose-only effect, or another doubt; inactive means no such curve, though single readings can be large or run the other way. Potency means the concentration at half of the fitted maximal effect.

SMILES	Pf growth 48h	SARS PLpro yeast	NS1 inh	RE007 growth inh	Pf growth 96h
C/C(=N\OCc1cccc(C(=O)O)c1)c1ccc(Cl)cc1	1µM*	-4%	-56%	?	i
Cc1ccc(N=C2SC(C(=O)O)CC(=O)N2C)cc1C (stereo unspecified)	39%	0%	4%	15%	12µM*
CCCC[n+]1ccn(C2=C([O-])c3ccccc3C(=O)/C2=N\S(=O)(=O)c2ccccc2)c1	1.9µM*	0%	7%	-2%	8.3µM*
Cc1cc(C)cc(NC(=O)c2cc(C)nc3ccccc23)c1	?	5%	24%	-1%	12µM*
CC(C)N(Cc1ccccc1)C(=O)CN1c2cccc3cccc(c23)S1(=O)=O	·	-28%	·	-13%	·
Cc1sc2ncnc(Sc3ccccc3C(=O)O)c2c1C	-2%	-1%	·	21%	-1%
Cc1cc(C(C)(C)C)cc(CNC2CCCCC2)c1O	·	·	-6%	·	·
O=C(NCc1ccccc1)c1c[nH]c2ccc(S(=O)(=O)Nc3ccc4c(c3)OCCO4)cc2c1=O	?	0%	5%	-2%	15µM*
Cc1cc(C)n(C(=O)/C(C#N)=C/N(C)C)n1	2%	0%	·	12%	19%
O=C(NC1CCCCC1)c1cc(C2CC2)nn1-c1ccccc1	?	-11%	·	3%	-41%
CCOc1cc(NC(=S)NCCc2ccccc2)c(OCC)cc1NC(C)=O	-7%	-1%	-3%	3%	4%
Cn1c(SCC(=O)N2CCCC2=O)nc2ccccc21	?	0%	·	4%	37%
Cc1cccc(Cn2cc(/C=C/[N+](=O)[O-])c3ccccc32)c1	3.7µM*	-38%	-103%	19%	-3%
Cn1c(/C=C/c2ccc(Br)cc2)c([N+](=O)[O-])c(=O)n(C)c1=O	9.3µM*	-5%	-6%	-5%	33%
N#Cc1ccc2c(c1)C[C@]1(c3ccsc3)Oc3c(c(=O)oc4ccccc34)C2O1	?	-4%[6.58 µM]	19%	·	?
CCCN(CCc1cccs1)[C@H]1CCc2c(O)cccc2C1	6.7µM*	·	·	·	1.5µM*
CCNC(=O)c1ccc(-n2nc(C)cc2-c2ccccc2)cc1	?	-5%	-17%	-5%	1.5µM*
[2H]C([2H])(CCOS(N)(=O)=O)c1ccccc1	15%	8%	15%	4%	-20%
CCc1cc(C(=O)N2CCN(S(=O)(=O)c3ccccc3F)CC2)sc1C	?	2%	·	8%	?
Cn1c2c(c(=O)n(C)c1=O)C1(C(=O)Nc3ccccc31)C(C#N)=C(N)O2 (stereo unspecified)	10µM*	-13%	-15%	0%	8.3µM*
COc1ccccc1NC(=O)C(C)NC(c1ccccc1)c1ccccc1 (stereo unspecified)	13µM*	4%	-8%	6%	8.3µM*
Cc1ccc(C(=O)C(C)CN2CCCCC2)cc1 (stereo unspecified)	13µM*	·	·	·	13µM*
c1ccc2c(c1)CCC[C@@H]2C1=NCCN1	5%	·	·	·	-1%
CCCN(CCC)[C@H]1CCc2c(F)ccc(O)c2C1	·	·	-2%	·	·
Cc1ccc(C(=O)Nc2ccc(S(=O)(=O)N3CCOCC3)cc2)cc1	?	-1%	-4%	6%	?
SMILES	Pf growth 48h	SARS PLpro yeast	NS1 inh	RE007 growth inh	Pf growth 96h
O=C(Nc1ccc([N+](=O)[O-])cc1)c1ccc(S(=O)(=O)N2CCCC2)cc1	?	2%	4%	0%	12µM*
COc1ccc(CS(=O)(=O)CC2(O)CCN(C(=O)c3cccc(C(F)(F)F)c3)CC2)cc1	15µM*	1%	·	17%	3%
Cc1ccc(N2C(=O)N3[C@H]4c5ccccc5OC[C@@H]4[C@@H](c4ccccc4)[C@@]3(C)C2=O)cc1	?	-6%	-1%	23%	8.3µM*
CCO[C@H]1OC(C(=O)N2CCCCCCC2)=C[C@@H](C2CCCCC2)[C@@H]1CCCO	?	1%	-1%	16%	9.3µM*
COc1cc2c(c(OC)c1OC)-c1c(cc(OC)c(OC)c1OC)C[C@H](C)[C@H](C)C2	?	-3%	-11%	8%	?
Cc1ccc(OCCCC(=O)NC2CCCCC2)cc1	12%	-3%	1%	-4%	?
O[C@@H](c1cc(C(F)(F)F)nc2c(C(F)(F)F)cccc12)[C@H]1CCCCN1	0.033µM*	-6%	·	-17%	0.015µM*
